From PubChem BioAssay (NCI)
This is part of a sample that, as a whole, favours compounds with a hit. Of some 83,000 tested, about 20% had one in any assay.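 The endpoint reported here, percent growth, reads 100 for growth as untreated, 0 for no net growth and -100 for all cells dead.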 Activity calls are given as the source filed them. How the source made its calls: active means growth percent below 10; inactive means the rest.

Assays:
Experiment in all cases: NCI-60 one-dose screen, 48 h (100 = growth as untreated, 0 = no growth, -100 = all killed)
NCI-H23 lung = conditions: 10 µM unless noted
NCI-H226 lung = conditions: 10 µM unless noted
NCI-H322M lung = conditions: 10 µM unless noted
NCI-H460 lung = conditions: 10 µM unless noted
HOP-92 NSCLC = conditions: 10 µM
NCI-H522 lung = conditions: 10 µM
A549/ATCC NSCLC = conditions: 10 µM unless noted
786-0 renal = conditions: 10 µM unless noted
DU-145 prostate = conditions: 10 µM unless noted
K-562 leukemia = conditions: 10 µM unless noted
MALME-3M melanoma = conditions: 10 µM unless noted
MDA-MB-231 breast = conditions: 10 µM unless noted
RXF 393 renal = conditions: 10 µM unless noted
SF-268 CNS = conditions: 10 µM unless noted
SF-295 CNS = conditions: 10 µM unless noted
SF-539 CNS = conditions: 10 µM unless noted
UACC-257 melanoma = conditions: 10 µM unless noted
M14 melanoma = conditions: 10 µM unless noted
COLO 205 colon = conditions: 10 µM unless noted

Measured: growth

COc1nc(OC)nc(-c2cc(-c3cc(OC)c(OC)c(OC)c3)no2)n1
inactive: NCI-H23 lung 101% | NCI-H226 lung 92.8% | NCI-H322M lung 115% | NCI-H460 lung 101% | HOP-92 NSCLC 95.4% | NCI-H522 lung 95.7% | A549/ATCC NSCLC 88.8% | 786-0 renal 93.9% | DU-145 prostate 105% | K-562 leukemia 95.1% | MALME-3M melanoma 110% | MDA-MB-231 breast 90.5% | RXF 393 renal 94.8% | SF-268 CNS 100% | SF-295 CNS 104% | SF-539 CNS 112% | UACC-257 melanoma 99.6% | M14 melanoma 111%

COc1cc2ncnc(-n3ncc4cc(NC(=O)Nc5ccc(Cl)c(Cl)c5)ccc43)c2cc1OC
inactive: K-562 leukemia 10.7%
active: NCI-H23 lung -54% | NCI-H226 lung -63.4% | NCI-H322M lung -46.1% | NCI-H460 lung -53.9% | HOP-92 NSCLC -57.2% | NCI-H522 lung 1.38% | A549/ATCC NSCLC 0.341% | 786-0 renal -43.4% | DU-145 prostate 1.5% | MALME-3M melanoma -44.3% | MDA-MB-231 breast -74.3% | RXF 393 renal -86.7% | SF-268 CNS -34.8% | SF-295 CNS -66.8% | SF-539 CNS -70.6% | UACC-257 melanoma -10.3% | M14 melanoma -41%

Cn1c2c(cc(S(=O)(=O)c3ccccc3)c1=O)CCc1c-2cnn1-c1ccc(Cl)cc1
active: NCI-H226 lung -14.8% | HOP-92 NSCLC -34.2% | NCI-H522 lung -11.3% | A549/ATCC NSCLC 8.48% | DU-145 prostate 8.78% | MALME-3M melanoma -70.7% | RXF 393 renal 2.65% | SF-295 CNS -4.18% | SF-539 CNS -19%
inactive: NCI-H23 lung 69.7% | NCI-H322M lung 38.9% | NCI-H460 lung 20.3% | COLO 205 colon 77.5% | K-562 leukemia 39.8% | MDA-MB-231 breast 31.3% | SF-268 CNS 32.9% | UACC-257 melanoma 11.7% | M14 melanoma 64%

COC1=CC(c2ccc[nH]2)=N/C1=C\c1[nH]c(C)c(C(=O)CCCCC(=O)NC(C)(C)C)c1C
inactive: NCI-H23 lung 40.6% | NCI-H226 lung 37.3% | NCI-H322M lung 45.7% | A549/ATCC NSCLC 11.4% | COLO 205 colon 44.4% | DU-145 prostate 51.5% | K-562 leukemia 53.5% | MALME-3M melanoma 48.7% | SF-268 CNS 60.2% | SF-295 CNS 24% | SF-539 CNS 63.1% | UACC-257 melanoma 75.7%
active: NCI-H460 lung 5.36% | HOP-92 NSCLC 3% | NCI-H522 lung -28.1% | MDA-MB-231 breast -19.2% | RXF 393 renal -47.1%

CC(=O)OC1CC2C3CCC4C[C@@H](NC(=O)C=C(C)C)CC[C@]4(C)C3CC[C@]2(C)[C@H]1C(C)N(C)C (stereo partly drawn)
inactive: NCI-H23 lung 40.6% | NCI-H226 lung 30.5% | NCI-H522 lung 61.2% | A549/ATCC NSCLC 11.6% | DU-145 prostate 31.6%
active: NCI-H322M lung -2.28% | NCI-H460 lung -39.9% | HOP-92 NSCLC -36.2% | COLO 205 colon -84% | K-562 leukemia -37.5% | MALME-3M melanoma -54% | MDA-MB-231 breast -36.1% | RXF 393 renal -64.6% | SF-268 CNS -63% | SF-295 CNS -37.6% | SF-539 CNS -76.5% | UACC-257 melanoma -58.4% | M14 melanoma -59.9%

CCOC(=O)c1c(C)oc2ncnc(Nc3ccc(C(=O)NCCc4ccccc4)cc3)c12
inactive: NCI-H23 lung 81.8% | NCI-H226 lung 63.2% | NCI-H322M lung 92.9% | NCI-H460 lung 83% | HOP-92 NSCLC 61.6% | NCI-H522 lung 66.9% | A549/ATCC NSCLC 56.6% | 786-0 renal 74.9% | DU-145 prostate 82.1% | K-562 leukemia 89% | MALME-3M melanoma 89.5% | MDA-MB-231 breast 85.7% | RXF 393 renal 71.8% | SF-268 CNS 74.1% | SF-295 CNS 90.4% | SF-539 CNS 58.9% | UACC-257 melanoma 79.7% | M14 melanoma 81.3%

CCOC(=O)C1C(=O)C(=O)N(C(C)C)C1C(=O)OCC (stereo not drawn)
inactive: NCI-H23 lung 97.3% | NCI-H226 lung 100% | NCI-H322M lung 104% | NCI-H460 lung 106% | HOP-92 NSCLC 83% | NCI-H522 lung 118% | 786-0 renal 107% | COLO 205 colon 118% | DU-145 prostate 113% | K-562 leukemia 108% | MALME-3M melanoma 92.4% | MDA-MB-231 breast 103% | RXF 393 renal 105% | SF-268 CNS 99.3% | SF-295 CNS 98.2% | SF-539 CNS 99.8% | UACC-257 melanoma 86.7% | M14 melanoma 111%

O=[N+]([O-])c1ccc(-c2ncc(-c3ccc(O)cc3O)[nH]2)cc1
active: UACC-257 melanoma -43.6%
inactive: NCI-H23 lung 105% | NCI-H226 lung 102% | NCI-H322M lung 116% | NCI-H460 lung 109% | HOP-92 NSCLC 88.5% | NCI-H522 lung 124% | A549/ATCC NSCLC 44.9% | COLO 205 colon 112% | DU-145 prostate 143% | K-562 leukemia 95.6% | MALME-3M melanoma 218% | MDA-MB-231 breast 104% | SF-268 CNS 101% | SF-539 CNS 118% | M14 melanoma 135%

COc1nc(OC)nc(-c2cc(C(=O)c3ccc(Br)cc3)n3cc(C)cc(C)c23)n1
inactive: NCI-H23 lung 48.1% | NCI-H226 lung 34.3% | NCI-H322M lung 81.8% | NCI-H460 lung 34.8% | HOP-92 NSCLC 33.9% | NCI-H522 lung 57.7% | A549/ATCC NSCLC 51.3% | 786-0 renal 12% | DU-145 prostate 76.3% | K-562 leukemia 91.1% | MALME-3M melanoma 54.1% | MDA-MB-231 breast 49.8% | RXF 393 renal 11.9% | SF-268 CNS 55.4% | SF-295 CNS 48.7% | SF-539 CNS 26.2% | UACC-257 melanoma 94.8% | M14 melanoma 90.3%

CCOP1(=O)CC(C)=C(Cl)C(P(=O)(O)O)C1 (stereo not drawn)
inactive: NCI-H23 lung 93.3% | NCI-H226 lung 99.9% | NCI-H322M lung 108% | NCI-H460 lung 114% | HOP-92 NSCLC 89.1% | NCI-H522 lung 89.7% | A549/ATCC NSCLC 94.8% | COLO 205 colon 110% | DU-145 prostate 109% | K-562 leukemia 101% | MALME-3M melanoma 95.1% | MDA-MB-231 breast 100% | RXF 393 renal 96% | SF-268 CNS 109% | SF-295 CNS 109% | SF-539 CNS 105% | UACC-257 melanoma 87.3%

CCCCCSc1ccc2nc(NC(=O)OCC)sc2c1
inactive: NCI-H23 lung 18.5% | NCI-H226 lung 21.7% | NCI-H322M lung 41.3% | NCI-H460 lung 10.5% | HOP-92 NSCLC 31.7% | NCI-H522 lung 20.8% | A549/ATCC NSCLC 34.6% | 786-0 renal 33.6% | DU-145 prostate 22.8% | K-562 leukemia 15.9% | MALME-3M melanoma 42.2% | MDA-MB-231 breast 26.4% | SF-268 CNS 50.8% | UACC-257 melanoma 67.4% | M14 melanoma 11.9%
active: RXF 393 renal 7.13% | SF-295 CNS 6.93% | SF-539 CNS -12.1%

COc1ccc(NC(=O)/C=C(C)/C=C/C=C(C)/C=C/C2=C(C)CCCC2(C)C)cc1
inactive: NCI-H23 lung 93.4% | NCI-H226 lung 78.2% | NCI-H322M lung 90.8% | NCI-H460 lung 30.6% | HOP-92 NSCLC 62% | NCI-H522 lung 51.7% | A549/ATCC NSCLC 39.9% | COLO 205 colon 33% | DU-145 prostate 101% | K-562 leukemia 46.7% | MALME-3M melanoma 68.1% | MDA-MB-231 breast 38.3% | RXF 393 renal 79.4% | SF-268 CNS 81.4% | SF-295 CNS 80% | SF-539 CNS 32.8% | UACC-257 melanoma 87.4%

CCCCn1c(Cc2ccc(OC)cc2)nc2cc(OC)c(OC)cc2c1=O
inactive: NCI-H23 lung 62.1% | NCI-H226 lung 68.1% | NCI-H322M lung 101% | NCI-H460 lung 99.2% | HOP-92 NSCLC 61.9% | NCI-H522 lung 87% | A549/ATCC NSCLC 19.7% | COLO 205 colon 107% | DU-145 prostate 103% | K-562 leukemia 48.6% | MALME-3M melanoma 112% | MDA-MB-231 breast 73.9% | SF-268 CNS 86.1% | SF-539 CNS 103% | M14 melanoma 119%
active: UACC-257 melanoma -56.6%

Cc1[nH]n(C(=S)Nc2nc3cc(Cl)c(F)cc3s2)c(=O)c1N=Nc1ccc(F)c(Cl)c1
inactive: NCI-H23 lung 97.4% | NCI-H226 lung 95.7% | NCI-H322M lung 119% | NCI-H460 lung 106% | HOP-92 NSCLC 71.2% | NCI-H522 lung 123% | A549/ATCC NSCLC 40.1% | COLO 205 colon 109% | DU-145 prostate 154% | K-562 leukemia 89.5% | MALME-3M melanoma 139% | MDA-MB-231 breast 93.5% | SF-268 CNS 90% | SF-539 CNS 108% | M14 melanoma 114%
active: UACC-257 melanoma -34.2%

Cc1nnc(/N=C2\NC(=O)/C(=C/C=C/c3ccccc3)S2)s1
active: NCI-H522 lung 1.52%
inactive: NCI-H23 lung 55.2% | NCI-H226 lung 78% | NCI-H322M lung 72.8% | NCI-H460 lung 24.5% | HOP-92 NSCLC 56.9% | A549/ATCC NSCLC 39.8% | 786-0 renal 66.9% | DU-145 prostate 57.5% | K-562 leukemia 36% | MALME-3M melanoma 54.1% | MDA-MB-231 breast 71.4% | RXF 393 renal 69.2% | SF-268 CNS 51.9% | SF-295 CNS 32.5% | SF-539 CNS 64.9% | UACC-257 melanoma 75.3% | M14 melanoma 49.8%

CC(C)OC(=O)[C@H](C)N[P@@](=O)(OC[C@@]1(C)O[C@@H](n2cc(F)c(N)nc2=O)C[C@@H]1O[P@](=O)(N[C@@H](C)C(=O)OC(C)C)Oc1ccccc1)Oc1ccccc1
inactive: NCI-H23 lung 94.4% | NCI-H226 lung 96.4% | NCI-H322M lung 102% | NCI-H460 lung 28.7% | HOP-92 NSCLC 85.1% | NCI-H522 lung 85.6% | A549/ATCC NSCLC 92.2% | 786-0 renal 104% | DU-145 prostate 103% | MALME-3M melanoma 91.1% | MDA-MB-231 breast 119% | SF-268 CNS 54% | SF-295 CNS 103% | SF-539 CNS 63.3% | UACC-257 melanoma 92.6% | M14 melanoma 91.6%

O=C(N/N=C\c1ccc(-c2ccc(Br)cc2)o1)c1cc2oc(-c3cccc(C(F)(F)F)c3)cc2[nH]1
active: UACC-257 melanoma -48.2%
inactive: NCI-H23 lung 96.8% | NCI-H226 lung 106% | NCI-H322M lung 70.6% | NCI-H460 lung 91.5% | HOP-92 NSCLC 111% | NCI-H522 lung 122% | A549/ATCC NSCLC 38.3% | COLO 205 colon 107% | DU-145 prostate 126% | K-562 leukemia 90.2% | MALME-3M melanoma 97.1% | MDA-MB-231 breast 111% | SF-268 CNS 87.7% | SF-539 CNS 97.9% | M14 melanoma 117%
